Source: PubChem BioAssay
HT1080NT lethal: kills 2HG-producing HT-1080-NT fibrosarcoma cells. HT-1080-NT fibrosarcoma viability, CellTiter-Glo ATP luminescence, 48 h. Potency, µM (titrated, usually from 46.1 µM), for the others: at the top dose activity, negative = less viability, usual class: cytotoxic. 1.6% of 360,000 active. AID 686970;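 further: NT is the 2HG producing partner of a matched IDH1 knockdown line; 0% = DMSO-treated cells and -100% = media-only wells without cells; nearly all actives have a fitted effect of over 55% in size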
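Luminescent CellTiter-Glo readout after 48 hours of compound exposure at 37 degrees C defined viability of HT-1080-NT cells. Activity was normalized to DMSO wells and cell-free media wells; concentration-response curves were fitted and assigned curve classes.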
KB-3-1 tox: kills parental KB-3-1 adenocarcinoma cells; KB-3-1 viability, CellTiter-Glo ATP luminescence, 72 h; 1.4% of 400,000 active; Potency, µM (doses to about 46.1 µM), actives largely listed as cytotoxic; further: nearly all actives have a fitted effect of over 60% in size
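Cytotoxicity in the drug-sensitive parental line KB-3-1 was scored as loss of CellTiter-Glo luminescence following 72 h incubation with compound. Values come from curve fitting of normalized concentration-response data.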
HT1080 IDH1KD tx: HT-1080 IDH1 knockdown cell toxicity (counter line); HT-1080 IDH1 knockdown viability, ATP luminescence, 48 h; Potency, µM (series often up to 46.1 µM), without a hit: at the top dose activity, negative = toxicity, hits mostly cytotoxic; 2% of 360,000 active;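 further: 0% = DMSO wells and -100% = cell-free medium wells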
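Viability of IDH1-knockdown HT-1080 fibrosarcoma cells was assessed by CellTiter-Glo after 48 h at 37 °C with titrated compound; concentration-effect curves were classified by fit quality and response size.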
TDP1 cell CPT: growth inhibition of DT40 Tdp1-/-;hTDP1 cells with camptothecin (screen for TDP1 inhibitors). 12% of 420,000 active. Potency, µM (doses to about 46.2 µM), for inactives: at the highest dose activity change, negative = growth inhibition, most hits filed as inhibitors. chicken DT40 Tdp1-/-;hTDP1 cells + 20 nM CPT, ATP luminescence, 48 h; further: nearly all actives have a fitted effect of over 55% in size
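Chicken DT40 Tdp1-/- cells complemented with human TDP1, 400 cells/well, exposed to compounds plus 20 nM camptothecin for at least 48 h at 37 C; viability read as ATP content by CellTiter-Glo luminescence.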
TDP1 cell noCPT: qHTS for Inhibitors of human tyrosyl-DNA phosphodiesterase 1 (TDP1): qHTS in cells in absence of CPT | DT40 Tdp1-/- hTDP1 cells, no CPT, ATP luminescence, 48 h | AID 686978, 2013 | Potency, µM (highest dose often 46.2 µM), inactives show top-dose activity change, negative = growth inhibition, hits mostly inhibitors | 15% of 420,000 active; further: nearly all actives have a fitted effect of over 55% in size
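Chicken DT40 Tdp1-/- cells complemented with human TDP1, screened without camptothecin (DMSO vehicle only), 400 cells/well. Compounds pin-transferred, cells incubated at 37 °C for at least 48 hr. Growth read as ATP-dependent luminescence (CellTiter-Glo, 30 min at RT).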
KB-V1 cytotox: KB-V1 MDR subline cytotoxicity; KB-V1 MDR cells viability, CellTiter-Glo, 72 h; Potency, µM (top dose mostly 46.1 µM), usual class: cytotoxic; 3.4% of 400,000 active; AID 1347076; further: nearly all actives have a fitted effect of over 60% in size
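KB-V1 cells (P-gp-expressing MDR subline of KB-3-1) in phenol-red-free DMEM with 10% FBS were exposed to library compounds over a concentration series for 72 h at 37 degrees C. Viability read by CellTiter-Glo luminescence; concentration-effect curves fitted after normalization.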
* hit, by the source's call; i = inactive; ? = inconclusive; . = no result given. A selection: hits, their analogues and other compounds. The true share with any hit is near 19%. The call rests on the fitted dose curve; in most records, active means well fitted curve in the direction sought with a large enough effect; inconclusive means small, poorly fitted or top-dose-only effect, or another doubt; inactive means no such curve, though single readings can be large; an effect the other way counts as inactive or inconclusive. Unless noted, on the % scale 0 is the no-effect control and ±100 the full control effect; potency means the concentration at half of the fitted maximal effect.

SMILES | HT1080NT lethal | KB-3-1 tox | HT1080 IDH1KD tx | TDP1 cell CPT | TDP1 cell noCPT | KB-V1 cytotox
CC1CCc2nc3ncn(Cc4cccc(F)c4)c(=O)c3cc2C1 (configuration not stated) | . | i | . | ? | ? | i
COc1ccccc1N(CC(=O)NC(C)(C)C)C(=O)Cn1nnc(-c2ccc(C)o2)n1 | 9% | i | 10% | -13% | ? | 2.3µM*
Fc1cccc(CNc2ncnc3cc(Cl)ccc23)c1F | -16% | ? | -19% | 16µM* | 10µM* | i
COc1ccc(S(=O)(=O)N(C)Cc2cccs2)cc1Br | 4% | i | 2% | 6% | -8% | i
COc1ccc(Cn2ccc3nc(C)c(C(=O)N4CCN(c5ccc(F)cc5)CC4)cc3c2=O)cc1 | . | i | . | 23µM* | 15µM* | i
CC(/C=N/Nc1nncc(=O)[nH]1)=C\c1ccccc1 | 21% | i | 9% | 23% | 2% | i
CC(C)c1ccc(C(=O)Nc2cccnc2)cc1 | 1% | i | 9% | -1% | -27% | i
COc1ccc(NC(=O)CSC2=Nc3ccccc3C3=NC(CC(=O)NCc4ccco4)C(=O)N23)cc1 (configuration not stated) | . | i | . | -28% | -20% | i
O=S1(=O)c2ccc(Br)cc2N2CC[C@H](C2)N1Cc1ccc(Cl)cc1 | ? | ? | 7.3µM* | 1.3µM* | 1.6µM* | ?
C=CCN(CC=C)C(=O)Nc1ccc2nc(C)sc2c1 | 10% | i | 16% | -25% | 21µM* | i
COc1ccc(S(=O)(=O)N2CCCCCC2)cc1C(=O)N1CCN(C(C)=O)CC1 | 11% | i | 4% | -7% | -1% | i
O=C(NC1CCc2ccccc21)c1cc(COc2cncc(Cl)c2)on1 (configuration not stated) | 2% | i | -23% | 9.2µM* | ? | i
CCOCCc1nnc(NC(=O)C2CCN(C(=O)c3ccco3)CC2)s1 | 7% | i | 2% | -1% | 6% | i
O=C(NCc1ccccc1)c1nc[nH]c1C(=O)N1CCc2ccccc2C1 | 4% | i | 5% | ? | ? | i
Cc1ccn2c(=O)cc(CSc3nnc(C)s3)nc2c1 | . | . | . | 4% | -6% | .
COc1ccc(NC2=CC(c3ccc(OC)cc3)N(c3ccc(OC)cc3)C2=O)cc1 (configuration not stated) | -13% | i | -13% | -22% | -27% | i
COc1ccc(-c2noc(CN(C(=O)c3ccc4c(c3)OCO4)C(C)C)n2)cc1OC | -5% | i | 2% | ? | ? | ?
S=C1NCCOCCOCCOCCNC(=S)N2CCOCCOCCN1CCOCCOCC2 | 0% | i | -1% | -8% | -15% | i
COCCNC(=O)CSC1=N/C(=C/c2ccc(Cl)c(Cl)c2)C(=O)N1c1ccccc1F | ? | i | ? | 15µM* | 21µM* | i
CCCCCC1CCC(C(=O)NNC(=S)NCC)CC1 (configuration not stated) | 6.3µM* | ? | 3.2µM* | 23µM* | ? | 15µM*
